Common to all, as to test: DAPPL (digital affinity profiling via proximity ligation, sequencing); 10 mM Tris-HCl pH 7.5, 50 mM NaCl, 1 mM DTT, 4% glycerol, room temperature, 30 min; GST-TFs on glutathione beads, 16-mer random dsDNA library, 0.1% formaldehyde crosslink after washing; high values mean tight binding
One experiment concerns the target T1, FLI1 (Homo sapiens, UniProt Q01543 1-452).
T1 sequence: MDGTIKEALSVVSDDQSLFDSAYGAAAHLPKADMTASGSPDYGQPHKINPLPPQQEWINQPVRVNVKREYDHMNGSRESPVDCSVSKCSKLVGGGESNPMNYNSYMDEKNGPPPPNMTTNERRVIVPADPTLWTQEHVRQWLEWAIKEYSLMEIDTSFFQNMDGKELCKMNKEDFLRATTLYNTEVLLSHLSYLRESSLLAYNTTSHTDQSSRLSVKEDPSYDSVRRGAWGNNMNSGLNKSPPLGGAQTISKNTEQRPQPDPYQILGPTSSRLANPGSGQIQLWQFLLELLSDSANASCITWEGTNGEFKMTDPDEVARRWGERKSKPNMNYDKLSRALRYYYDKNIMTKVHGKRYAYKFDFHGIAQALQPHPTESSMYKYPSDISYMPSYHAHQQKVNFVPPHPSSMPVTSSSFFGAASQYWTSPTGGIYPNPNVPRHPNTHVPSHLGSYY
Particulars: protein: recombinant; tags: N-terminal GST; dsDNA, one strand shown. Put shortly: (§1)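 Binding signal is defined as a hexamer's read frequency for one factor over its frequency for the tag-only sample. To obtain reads, GST-fused human transcription factors were expressed in yeast, captured on glutathione beads, barcoded with DNA and pooled with that sample. Pools met 200 nmole of a 16-mer random double-stranded DNA library in Tris/NaCl/DTT/glycerol buffer for 30 min at room temperature before washing, 0.1% formaldehyde crosslinking, proximity ligation (BsaI/T4 ligase, 1 h, 37 °C), PCR and Illumina NextSeq500 sequencing.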

For a further experiment, the target named is T2, ELK1 (Homo sapiens, UniProt P19419 1-428).
T2 sequence: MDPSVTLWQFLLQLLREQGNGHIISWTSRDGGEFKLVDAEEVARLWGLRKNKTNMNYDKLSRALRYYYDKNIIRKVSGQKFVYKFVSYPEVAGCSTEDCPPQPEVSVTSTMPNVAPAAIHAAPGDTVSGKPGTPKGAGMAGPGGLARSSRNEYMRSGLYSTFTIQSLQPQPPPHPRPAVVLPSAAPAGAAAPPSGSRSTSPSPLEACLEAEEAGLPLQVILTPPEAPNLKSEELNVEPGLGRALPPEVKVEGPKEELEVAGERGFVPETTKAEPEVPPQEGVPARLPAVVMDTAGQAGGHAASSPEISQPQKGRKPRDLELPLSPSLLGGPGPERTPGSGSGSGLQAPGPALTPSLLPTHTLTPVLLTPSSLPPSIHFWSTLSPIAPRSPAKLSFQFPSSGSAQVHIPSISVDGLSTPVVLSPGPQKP
The conditions noted are these: protein: recombinant; tags: N-terminal GST; dsDNA, one strand shown. Put shortly: as §1

Another experiment has as its target T3, GABPA (Homo sapiens, UniProt Q06546 1-454).
T3 sequence: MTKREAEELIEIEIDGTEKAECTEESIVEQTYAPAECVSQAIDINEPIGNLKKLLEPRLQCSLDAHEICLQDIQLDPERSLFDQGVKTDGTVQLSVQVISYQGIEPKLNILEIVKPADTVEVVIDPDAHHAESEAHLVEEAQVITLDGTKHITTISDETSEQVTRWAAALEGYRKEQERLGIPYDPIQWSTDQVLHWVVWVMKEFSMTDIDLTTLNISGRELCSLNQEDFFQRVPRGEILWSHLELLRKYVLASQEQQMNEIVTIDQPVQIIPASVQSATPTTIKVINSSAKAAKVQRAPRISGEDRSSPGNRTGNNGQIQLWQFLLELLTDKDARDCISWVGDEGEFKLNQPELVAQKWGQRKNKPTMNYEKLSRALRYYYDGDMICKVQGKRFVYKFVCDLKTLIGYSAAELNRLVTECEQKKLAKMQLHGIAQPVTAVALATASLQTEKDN
The conditions noted are these: protein: recombinant; tags: N-terminal GST; dsDNA, one strand shown. Put shortly: as §1

A further experiment concerns the target T4, ERG (Homo sapiens, UniProt P11308 1-479).
T4 sequence: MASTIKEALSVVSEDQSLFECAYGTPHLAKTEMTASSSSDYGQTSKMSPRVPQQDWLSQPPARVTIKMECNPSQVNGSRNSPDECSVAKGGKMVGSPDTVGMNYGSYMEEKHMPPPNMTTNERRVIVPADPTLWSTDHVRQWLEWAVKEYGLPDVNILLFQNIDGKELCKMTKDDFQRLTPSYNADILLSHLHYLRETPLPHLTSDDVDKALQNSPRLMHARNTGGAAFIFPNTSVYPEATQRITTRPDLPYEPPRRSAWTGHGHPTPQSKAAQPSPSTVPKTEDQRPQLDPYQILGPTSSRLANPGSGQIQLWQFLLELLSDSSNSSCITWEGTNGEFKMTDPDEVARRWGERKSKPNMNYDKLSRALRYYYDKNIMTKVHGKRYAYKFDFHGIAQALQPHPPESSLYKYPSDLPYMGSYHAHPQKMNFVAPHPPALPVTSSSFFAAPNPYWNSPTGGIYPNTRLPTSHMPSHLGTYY
Particulars: protein: recombinant; tags: N-terminal GST; dsDNA, one strand shown. A digest of the protocol:
as §1

The target in the next experiment is ELF1 (Homo sapiens, UniProt P32519 1-619). The conditions noted are these: protein: recombinant; tags: N-terminal GST; dsDNA, one strand shown. A digest of the protocol: as §1
The next experiment concerns the target T5, EHF (Homo sapiens, UniProt Q9NZC4 1-300).
T5 sequence: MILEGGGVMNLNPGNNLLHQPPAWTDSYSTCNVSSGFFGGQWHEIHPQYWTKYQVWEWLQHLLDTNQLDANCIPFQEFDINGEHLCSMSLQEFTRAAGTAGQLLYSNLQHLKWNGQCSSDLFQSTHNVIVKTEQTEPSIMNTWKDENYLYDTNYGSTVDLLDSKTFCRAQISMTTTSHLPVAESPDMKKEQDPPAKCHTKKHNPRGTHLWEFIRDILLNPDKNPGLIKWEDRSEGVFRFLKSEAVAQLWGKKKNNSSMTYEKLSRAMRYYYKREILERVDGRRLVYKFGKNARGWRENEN
Particulars: protein: recombinant; tags: N-terminal GST; dsDNA, one strand shown. A digest of the protocol: as §1

A further experiment deals with SPI1 (Homo sapiens, UniProt P17947 1-270). Particulars: protein: recombinant; tags: N-terminal GST; dsDNA, one strand shown. A digest of the protocol:
as §1

Another experiment addresses SPIB (Homo sapiens, UniProt Q01892 1-262). Particulars: protein: recombinant; tags: N-terminal GST; dsDNA, one strand shown. Put shortly: as §1
The target of a further experiment is T6, ELK3 (Homo sapiens, UniProt P41970 1-407).
T6 sequence: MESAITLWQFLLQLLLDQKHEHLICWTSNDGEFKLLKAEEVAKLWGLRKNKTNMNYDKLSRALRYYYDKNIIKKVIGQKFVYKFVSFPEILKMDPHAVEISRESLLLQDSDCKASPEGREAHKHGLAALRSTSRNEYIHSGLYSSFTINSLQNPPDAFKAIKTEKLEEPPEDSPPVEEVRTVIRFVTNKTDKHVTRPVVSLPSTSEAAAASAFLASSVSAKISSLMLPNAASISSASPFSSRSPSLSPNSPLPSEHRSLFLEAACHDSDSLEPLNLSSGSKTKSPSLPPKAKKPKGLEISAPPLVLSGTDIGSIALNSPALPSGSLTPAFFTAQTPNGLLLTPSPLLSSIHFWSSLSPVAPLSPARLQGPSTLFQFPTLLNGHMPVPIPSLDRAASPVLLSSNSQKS
Particulars: protein: recombinant; tags: N-terminal GST; dsDNA, one strand shown. A digest of the protocol:
as §1

The target in the next experiment is T7, FEV (Homo sapiens, UniProt Q99581 1-238).
T7 sequence: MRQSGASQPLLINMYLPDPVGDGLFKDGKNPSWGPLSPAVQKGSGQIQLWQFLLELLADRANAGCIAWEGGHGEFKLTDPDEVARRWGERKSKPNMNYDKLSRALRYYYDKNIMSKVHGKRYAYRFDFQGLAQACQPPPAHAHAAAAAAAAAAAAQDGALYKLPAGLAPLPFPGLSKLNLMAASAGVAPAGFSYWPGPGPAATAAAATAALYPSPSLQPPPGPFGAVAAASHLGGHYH
Particulars: protein: recombinant; tags: N-terminal GST; dsDNA, one strand shown. Put shortly:
as §1

A further experiment has as its target ETV5 (Homo sapiens, UniProt P41161 1-510). Particulars: protein: recombinant; tags: N-terminal GST; dsDNA, one strand shown. A digest of the protocol: as §1
A further experiment concerns the target HSF1 (Homo sapiens, UniProt Q00613 1-529). Particulars: protein: recombinant; tags: N-terminal GST; chain copies: 3; dsDNA, one strand shown. A digest of the protocol: as §1
Another experiment addresses ELF4 (Homo sapiens, UniProt Q99607 1-663). The conditions noted are these: protein: recombinant; tags: N-terminal GST; dsDNA, one strand shown. Put shortly: as §1
A further experiment has as its target T8, ELK4 (Homo sapiens, UniProt P28324-2 1-405).
T8 sequence: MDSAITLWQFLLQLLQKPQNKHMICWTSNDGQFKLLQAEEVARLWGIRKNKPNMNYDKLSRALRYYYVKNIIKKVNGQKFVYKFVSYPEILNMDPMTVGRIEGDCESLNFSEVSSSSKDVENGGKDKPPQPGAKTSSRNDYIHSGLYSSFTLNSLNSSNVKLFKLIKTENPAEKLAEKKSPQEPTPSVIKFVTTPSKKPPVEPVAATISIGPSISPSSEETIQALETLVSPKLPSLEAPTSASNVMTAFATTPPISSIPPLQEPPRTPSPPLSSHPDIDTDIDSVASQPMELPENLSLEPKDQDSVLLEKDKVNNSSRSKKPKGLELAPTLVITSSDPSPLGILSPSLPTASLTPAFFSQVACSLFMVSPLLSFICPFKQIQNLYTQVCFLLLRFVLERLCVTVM
The conditions noted are these: protein: recombinant; tags: N-terminal GST; dsDNA, one strand shown. Put shortly: as §1

In another experiment the target is T9, ETV2 (Homo sapiens, UniProt O00321 1-342).
T9 sequence: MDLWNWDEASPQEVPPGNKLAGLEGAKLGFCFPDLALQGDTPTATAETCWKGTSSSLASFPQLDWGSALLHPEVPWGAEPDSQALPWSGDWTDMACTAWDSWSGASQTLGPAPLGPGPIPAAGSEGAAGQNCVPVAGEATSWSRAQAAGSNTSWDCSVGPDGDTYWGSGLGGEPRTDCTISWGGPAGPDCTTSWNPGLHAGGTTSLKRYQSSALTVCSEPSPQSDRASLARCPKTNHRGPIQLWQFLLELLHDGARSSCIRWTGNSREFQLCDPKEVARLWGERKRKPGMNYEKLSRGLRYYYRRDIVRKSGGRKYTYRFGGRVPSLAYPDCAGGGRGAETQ
Particulars: protein: recombinant; tags: N-terminal GST; dsDNA, one strand shown. A digest of the protocol: as §1

In a further experiment the target is T10, ELF3 (Homo sapiens, UniProt P78545 1-371).
T10 sequence: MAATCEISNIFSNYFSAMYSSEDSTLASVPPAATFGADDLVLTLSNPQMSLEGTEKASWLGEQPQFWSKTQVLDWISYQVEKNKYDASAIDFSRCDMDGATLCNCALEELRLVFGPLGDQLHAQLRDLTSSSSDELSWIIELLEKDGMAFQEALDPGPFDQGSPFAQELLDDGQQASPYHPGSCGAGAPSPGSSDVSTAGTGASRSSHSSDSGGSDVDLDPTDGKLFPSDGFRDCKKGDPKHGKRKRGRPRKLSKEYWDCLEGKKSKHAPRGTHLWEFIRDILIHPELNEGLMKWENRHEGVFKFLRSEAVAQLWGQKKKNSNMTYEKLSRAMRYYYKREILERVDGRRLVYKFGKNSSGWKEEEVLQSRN
Particulars: protein: recombinant; tags: N-terminal GST; dsDNA, one strand shown. Put shortly: as §1

The target of another experiment is CRX (Homo sapiens, UniProt O43186 1-299). The conditions noted are these: protein: recombinant; tags: N-terminal GST; dsDNA, one strand shown. Put shortly:
as §1

A further experiment concerns the target ETV1 (Homo sapiens, UniProt P50549 1-477). The conditions noted are these: protein: recombinant; tags: N-terminal GST; dsDNA, one strand shown. A digest of the protocol:
as §1

Chain of ELF1 (P32519 whole entry): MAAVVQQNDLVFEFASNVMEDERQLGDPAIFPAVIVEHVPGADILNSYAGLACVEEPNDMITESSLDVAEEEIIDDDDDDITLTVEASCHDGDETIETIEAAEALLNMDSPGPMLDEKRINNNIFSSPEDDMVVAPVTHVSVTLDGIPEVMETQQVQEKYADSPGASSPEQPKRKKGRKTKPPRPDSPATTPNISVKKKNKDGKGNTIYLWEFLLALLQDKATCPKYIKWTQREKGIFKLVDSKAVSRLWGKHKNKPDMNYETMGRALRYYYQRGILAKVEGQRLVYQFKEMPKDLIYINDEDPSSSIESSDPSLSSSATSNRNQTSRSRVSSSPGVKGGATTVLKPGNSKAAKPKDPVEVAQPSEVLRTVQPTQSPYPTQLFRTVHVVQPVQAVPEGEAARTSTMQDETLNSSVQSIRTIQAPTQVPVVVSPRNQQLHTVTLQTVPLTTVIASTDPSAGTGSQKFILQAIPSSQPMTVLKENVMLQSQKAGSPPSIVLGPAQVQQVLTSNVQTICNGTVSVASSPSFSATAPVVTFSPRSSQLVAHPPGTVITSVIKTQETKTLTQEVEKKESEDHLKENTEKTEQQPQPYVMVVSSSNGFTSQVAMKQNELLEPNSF
Chain of SPIB (Q01892 whole entry): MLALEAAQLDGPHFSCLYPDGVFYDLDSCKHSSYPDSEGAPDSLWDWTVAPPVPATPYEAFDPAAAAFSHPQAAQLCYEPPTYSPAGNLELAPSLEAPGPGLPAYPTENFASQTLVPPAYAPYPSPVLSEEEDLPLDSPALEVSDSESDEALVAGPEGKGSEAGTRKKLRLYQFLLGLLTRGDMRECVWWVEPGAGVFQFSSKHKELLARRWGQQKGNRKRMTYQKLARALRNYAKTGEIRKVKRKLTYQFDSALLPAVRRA
Chain of ELF4 (Q99607 whole entry): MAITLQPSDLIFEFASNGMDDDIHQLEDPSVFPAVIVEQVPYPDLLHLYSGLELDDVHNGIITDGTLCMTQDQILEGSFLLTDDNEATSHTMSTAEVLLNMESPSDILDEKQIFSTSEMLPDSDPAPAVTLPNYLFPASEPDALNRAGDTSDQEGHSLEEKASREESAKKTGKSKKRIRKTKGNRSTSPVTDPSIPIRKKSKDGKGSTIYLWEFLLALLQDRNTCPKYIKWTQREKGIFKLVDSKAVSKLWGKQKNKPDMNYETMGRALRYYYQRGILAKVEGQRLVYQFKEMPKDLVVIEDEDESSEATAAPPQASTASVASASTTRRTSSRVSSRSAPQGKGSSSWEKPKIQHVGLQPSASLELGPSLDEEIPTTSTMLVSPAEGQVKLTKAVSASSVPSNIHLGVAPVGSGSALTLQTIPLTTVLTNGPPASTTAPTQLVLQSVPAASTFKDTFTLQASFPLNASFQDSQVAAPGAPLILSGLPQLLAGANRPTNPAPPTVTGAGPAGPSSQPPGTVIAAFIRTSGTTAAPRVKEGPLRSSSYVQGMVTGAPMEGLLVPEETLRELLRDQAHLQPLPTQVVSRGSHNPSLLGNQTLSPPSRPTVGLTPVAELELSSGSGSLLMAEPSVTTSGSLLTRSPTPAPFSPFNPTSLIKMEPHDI
Chain of CRX (O43186 whole entry): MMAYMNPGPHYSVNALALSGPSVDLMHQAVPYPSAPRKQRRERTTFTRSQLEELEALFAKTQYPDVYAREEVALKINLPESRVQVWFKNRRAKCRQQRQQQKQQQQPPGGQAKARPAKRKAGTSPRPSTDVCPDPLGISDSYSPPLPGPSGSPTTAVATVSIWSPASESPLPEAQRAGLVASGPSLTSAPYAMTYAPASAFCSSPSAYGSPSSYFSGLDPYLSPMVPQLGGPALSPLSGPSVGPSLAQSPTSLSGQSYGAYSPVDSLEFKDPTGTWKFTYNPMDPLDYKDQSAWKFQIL
Chain of ETV5 (P41161 whole entry): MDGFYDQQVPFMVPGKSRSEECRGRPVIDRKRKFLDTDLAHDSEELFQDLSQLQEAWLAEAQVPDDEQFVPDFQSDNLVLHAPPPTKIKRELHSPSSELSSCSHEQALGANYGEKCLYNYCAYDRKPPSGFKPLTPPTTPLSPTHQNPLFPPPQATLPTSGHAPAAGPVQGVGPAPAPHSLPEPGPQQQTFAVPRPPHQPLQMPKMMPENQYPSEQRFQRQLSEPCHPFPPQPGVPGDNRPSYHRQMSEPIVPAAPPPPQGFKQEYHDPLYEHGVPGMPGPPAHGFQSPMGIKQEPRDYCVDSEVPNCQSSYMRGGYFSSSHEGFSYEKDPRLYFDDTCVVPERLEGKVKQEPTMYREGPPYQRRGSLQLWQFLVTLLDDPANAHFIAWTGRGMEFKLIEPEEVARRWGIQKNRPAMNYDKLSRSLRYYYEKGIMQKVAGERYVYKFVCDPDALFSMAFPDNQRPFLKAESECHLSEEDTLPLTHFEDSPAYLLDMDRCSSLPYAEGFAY
Chain of ETV1 (P50549 whole entry): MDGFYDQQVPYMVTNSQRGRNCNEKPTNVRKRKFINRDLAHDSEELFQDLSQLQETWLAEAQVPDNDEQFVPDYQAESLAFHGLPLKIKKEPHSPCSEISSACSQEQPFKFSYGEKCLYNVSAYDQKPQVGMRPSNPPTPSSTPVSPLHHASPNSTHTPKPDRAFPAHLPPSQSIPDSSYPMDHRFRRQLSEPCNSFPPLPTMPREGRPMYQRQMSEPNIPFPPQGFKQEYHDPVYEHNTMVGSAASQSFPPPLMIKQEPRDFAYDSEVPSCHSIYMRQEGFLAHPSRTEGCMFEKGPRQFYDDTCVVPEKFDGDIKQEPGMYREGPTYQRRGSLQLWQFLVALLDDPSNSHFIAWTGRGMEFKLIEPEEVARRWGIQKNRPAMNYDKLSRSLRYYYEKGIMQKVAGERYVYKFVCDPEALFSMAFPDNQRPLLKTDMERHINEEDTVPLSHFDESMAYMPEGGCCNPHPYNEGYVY
Chain of HSF1 (Q00613 whole entry): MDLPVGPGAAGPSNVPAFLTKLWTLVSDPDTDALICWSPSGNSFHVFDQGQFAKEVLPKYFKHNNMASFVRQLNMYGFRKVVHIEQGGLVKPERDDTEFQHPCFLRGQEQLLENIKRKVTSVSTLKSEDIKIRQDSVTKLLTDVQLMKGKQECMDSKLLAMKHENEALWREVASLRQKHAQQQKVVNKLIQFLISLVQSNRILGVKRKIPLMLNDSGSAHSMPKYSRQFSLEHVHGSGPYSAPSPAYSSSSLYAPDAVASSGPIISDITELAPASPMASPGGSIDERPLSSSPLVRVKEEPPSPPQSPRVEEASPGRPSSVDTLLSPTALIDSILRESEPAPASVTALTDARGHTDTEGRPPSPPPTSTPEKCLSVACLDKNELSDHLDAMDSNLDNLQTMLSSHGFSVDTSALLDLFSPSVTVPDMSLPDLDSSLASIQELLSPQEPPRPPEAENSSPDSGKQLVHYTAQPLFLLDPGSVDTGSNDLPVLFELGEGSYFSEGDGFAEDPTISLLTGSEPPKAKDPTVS

Turning to AAGGTA, the binding signal with FLI1 is 1.1 fold enrichment (6-mer frequency, TF over GST control); with ELK1, 1.08 fold enrichment (6-mer frequency, TF over GST control); with GABPA, 1.18 fold enrichment (6-mer frequency, TF over GST control); with ERG it was 1.05 fold enrichment (6-mer frequency, TF over GST control); in the experiment with ELF1, 1.13 fold enrichment (6-mer frequency, TF over GST control); with EHF, 1.1 fold enrichment (6-mer frequency, TF over GST control). Further, the binding signal with SPI1 was 1.07 fold enrichment (6-mer frequency, TF over GST control); in the experiment with SPIB, 1.05 fold enrichment (6-mer frequency, TF over GST control); with ELK3, 1.09 fold enrichment (6-mer frequency, TF over GST control); with FEV, 1.02 fold enrichment (6-mer frequency, TF over GST control); with ETV5, 1.11 fold enrichment (6-mer frequency, TF over GST control); with HSF1, 1.11 fold enrichment (6-mer frequency, TF over GST control). In addition, the binding signal is 1.1 fold enrichment (6-mer frequency, TF over GST control) with ELF4; 1.14 fold enrichment (6-mer frequency, TF over GST control) with ELK4; 1.07 fold enrichment (6-mer frequency, TF over GST control) with ETV2; 1.16 fold enrichment (6-mer frequency, TF over GST control) with ELF3; 1.05 fold enrichment (6-mer frequency, TF over GST control) in the experiment with CRX; 1.11 fold enrichment (6-mer frequency, TF over GST control) with ETV1.

These data come from paper PMC7862700, “An all-to-all approach to the identification of sequence-specific readers for epigenetic DNA modifications on cytosine”.
